# Test results as given in the supplement of paper PMC8728848.
# The entries come from a sample that favours the strongest signals as a whole.
# B1: CML1 (Coprinopsis cinerea) (protein)
# chain: MAIFHTGSELFIITRGPGKLTLLTWGGLNNLRSVIGAIPTENTGVTKWAVSFSHNYTRFSFIWEGQGEACYQIGNGLTRSPVGRSWSSSSTIHWGSSTVITEDVTSVVPGAVNRDKVTTAYALPDNL
# Tests used:
# Assay in all cases: glycan array binding signal (z-score within array); higher = stronger binding
# Settings in all cases: glycan notation: IUPAC condensed, linker removed
# [1] = target: Fuc(a1-2)Gal(b1-3)GlcNAc
# Method in brief: (§1)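 Glycan array binding is given as a within-array Z-score, which can be read as non-binding when negative. The arrays, 3228 of them, came from the Consortium for Functional Glycomics database and were retained only where the protein sequence was available. Z-scores were averaged across arrays of the same protein sequence at different concentrations or buffers and across linkers.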
# [2] = target: Fuc(a1-2)Gal(b1-3)GlcNAc(b1-2)Man(a1-3)[Fuc(a1-2)Gal(b1-3)GlcNAc(b1-2)Man(a1-6)]Man(b1-4)GlcNAc(b1-4)[Fuc(a1-6)]GlcNAc
# Method in brief: as §1
# [3] = target: Fuc(a1-2)Gal(b1-3)GlcNAc(b1-3)Gal(b1-4)Glc
# Method in brief: as §1
# [4] = target: Fuc(a1-2)Gal(b1-3)GlcNAc(b1-3)GalNAc
# Method in brief: as §1
# [5] = target: Fuc(a1-2)Gal(b1-3)GlcNAc6S
# Method in brief: as §1
# [6] = target: Fuc(a1-2)Gal(b1-4)Glc
# Method in brief: as §1
# [7] = target: Fuc(a1-2)Gal(b1-4)Glc6S
# Method in brief: as §1
# [8] = target: Fuc(a1-2)Gal(b1-4)GlcNAc(b1-3)Gal(b1-4)GlcNAc
# Method in brief: as §1
# [9] = target: Fuc(a1-2)Gal3S(b1-4)GlcNAc
# Method in brief: as §1
# [10] = target: Fuc(a1-2)Gal6S(b1-3)GlcNAc6S
# Method in brief: as §1
# [11] = target: Fuc(a1-2)[Gal(a1-3)]Gal(b1-3)GlcNAc
# Method in brief: as §1
# [12] = target: Fuc(a1-2)[Gal(a1-3)]Gal(b1-3)GlcNAc(b1-2)Man(a1-3)[Fuc(a1-2)[Gal(a1-3)]Gal(b1-3)GlcNAc(b1-2)Man(a1-6)]Man(b1-4)GlcNAc(b1-4)[Fuc(a1-6)]GlcNAc
# Method in brief: as §1
# [13] = target: Fuc(a1-2)[Gal(a1-3)]Gal(b1-4)GlcNAc(b1-2)Man
# Method in brief: as §1
# [14] = target: Fuc(a1-2)[Gal(a1-3)]Gal(b1-4)GlcNAc(b1-2)Man(a1-3)[Fuc(a1-2)[Gal(a1-3)]Gal(b1-4)GlcNAc(b1-2)Man(a1-6)]Man(b1-4)GlcNAc(b1-4)GlcNAc
# Method in brief: as §1
# [15] = target: Fuc(a1-2)[Gal(a1-4)]Gal(b1-4)GlcNAc
# Method in brief: as §1
# [16] = target: Fuc(a1-2)[GalNAc(a1-3)]Gal(b1-4)GlcNAc(b1-2)Man
# Method in brief: as §1
# [17] = target: Fuc(a1-2)[GalNAc(b1-3)]Gal
# Method in brief: as §1
# [18] = target: Gal(a1-3)Gal(b1-4)[Fuc(a1-3)]GlcNAc
# Method in brief: as §1
# [19] = target: Gal(a1-4)Gal(b1-4)Glc
# Method in brief: as §1
# [20] = target: Gal(b1-3)Gal(b1-4)GlcNAc
# Method in brief: as §1
# [21] = target: Gal(b1-3)GlcNAc(b1-3)Gal(b1-4)GlcNAc
# Method in brief: as §1
# [22] = target: Gal(b1-3)[Neu5Ac(a2-6)]GalNAc
# Method in brief: as §1
# [23] = target: Gal(b1-4)GlcNAc(b1-2)Man(a1-3)[Gal(b1-4)GlcNAc(b1-2)Man(a1-6)][Gal(b1-4)GlcNAc(b1-4)]Man(b1-4)GlcNAc(b1-4)[Fuc(a1-6)]GlcNAc
# Method in brief: as §1
# [24] = target: Gal(b1-4)GlcNAc(b1-2)Man(a1-3)[GlcNAc(b1-2)Man(a1-6)]Man(b1-4)GlcNAc(b1-4)GlcNAc
# Method in brief: as §1
# [25] = target: Gal(b1-4)GlcNAc(b1-3)Gal(b1-3)GlcNAc
# Method in brief: as §1
# [26] = target: Gal(b1-4)GlcNAc(b1-3)Gal(b1-4)GlcNAc(b1-3)Gal(b1-4)GlcNAc(b1-3)Gal(b1-4)GlcNAc(b1-3)Gal(b1-4)GlcNAc(b1-3)Gal(b1-4)GlcNAc(b1-2)Man(a1-3)[Gal(b1-4)GlcNAc(b1-3)Gal(b1-4)GlcNAc(b1-3)Gal(b1-4)GlcNAc(b1-3)Gal(b1-4)GlcNAc(b1-3)Gal(b1-4)GlcNAc(b1-3)Gal(b1-4)GlcNAc(b1-2)Man(a1-6)]Man(b1-4)GlcNAc(b1-4)GlcNAc
# Method in brief: as §1
# [27] = target: Gal3S(b1-3)[Fuc(a1-4)]GlcNAc
# Method in brief: as §1
# [28] = target: Gal6S(b1-3)GlcNAc6S
# Method in brief: as §1
# [29] = target: GalNAc(b1-3)GalNAc
# Method in brief: as §1
# [30] = target: GlcNAc(b1-3)Gal(b1-4)Glc
# Method in brief: as §1
# [31] = target: GlcNAc(b1-3)Gal(b1-4)GlcNAc
# Method in brief: as §1
# [32] = target: GlcNAc(b1-3)[GlcNAc(b1-6)]GalNAc
# Method in brief: as §1
# [33] = target: Kdn(a2-3)Gal(b1-3)GlcNAc
# Method in brief: as §1
# [34] = target: Man(a1-2)Man(a1-3)Man
# Method in brief: as §1
# [35] = target: Neu5Ac(a2-3)Gal(b1-3)GalNAc(b1-3)Gal(a1-4)Gal(b1-4)Glc
# Method in brief: as §1
# [36] = target: Neu5Ac(a2-3)Gal(b1-3)GlcNAc(b1-2)Man(a1-3)[Neu5Ac(a2-3)Gal(b1-3)GlcNAc(b1-2)Man(a1-6)]Man(b1-4)GlcNAc(b1-4)GlcNAc
# Method in brief: as §1
# [37] = target: Neu5Ac(a2-3)Gal(b1-3)[Fuc(a1-4)]GlcNAc
# Method in brief: as §1
# [38] = target: Neu5Ac(a2-3)Gal(b1-4)GlcNAc(b1-2)[Neu5Ac(a2-3)Gal(b1-4)GlcNAc(b1-4)]Man(a1-3)[GlcNAc(b1-4)][Neu5Ac(a2-3)Gal(b1-4)GlcNAc(b1-4)Man(a1-6)]Man(b1-4)GlcNAc(b1-4)GlcNAc
# Method in brief: as §1
# [39] = target: Neu5Ac(a2-3)Gal(b1-4)GlcNAc(b1-3)Gal
# Method in brief: as §1
# [40] = target: Neu5Ac(a2-3)Gal(b1-4)GlcNAc(b1-3)Gal(b1-4)GlcNAc(b1-2)Man(a1-3)[Neu5Ac(a2-3)Gal(b1-4)GlcNAc(b1-3)Gal(b1-4)GlcNAc(b1-2)Man(a1-6)]Man(b1-4)GlcNAc(b1-4)GlcNAc
# Method in brief: as §1
# [41] = target: Neu5Ac(a2-3)Gal(b1-4)GlcNAc(b1-3)Gal(b1-4)GlcNAc(b1-3)GalNAc
# Method in brief: as §1
# [42] = target: Neu5Ac(a2-3)Gal(b1-4)GlcNAc(b1-3)Gal(b1-4)[Fuc(a1-3)]GlcNAc
# Method in brief: as §1
# [43] = target: Neu5Ac(a2-3)Gal(b1-4)[Fuc(a1-3)]GlcNAc(b1-3)Gal
# Method in brief: as §1
# [44] = target: Neu5Ac(a2-3)Gal(b1-4)[Fuc(a1-3)]GlcNAc(b1-3)Gal(b1-4)GlcNAc
# Method in brief: as §1
# [45] = target: Neu5Ac(a2-3)Gal(b1-4)[Fuc(a1-3)]GlcNAc6S
# Method in brief: as §1
# [46] = target: Neu5Ac(a2-3)Gal6S(b1-4)GlcNAc
# Method in brief: as §1
# [47] = target: Neu5Ac(a2-3)Gal6S(b1-4)[Fuc(a1-3)]GlcNAc
# Method in brief: as §1
# [48] = target: Neu5Ac(a2-3)[GalNAc(b1-4)]Gal(b1-4)GlcNAc
# Method in brief: as §1
# [49] = target: Neu5Ac(a2-6)Gal(b1-4)GlcNAc
# Method in brief: as §1
# [50] = target: Neu5Ac(a2-6)Gal(b1-4)GlcNAc(b1-2)[Neu5Ac(a2-6)Gal(b1-4)GlcNAc(b1-4)]Man(a1-3)[GlcNAc(b1-4)][Neu5Ac(a2-6)Gal(b1-4)GlcNAc(b1-2)[Neu5Ac(a2-6)Gal(b1-4)GlcNAc(b1-6)]Man(a1-6)]Man(b1-4)GlcNAc(b1-4)GlcNAc
# Method in brief: as §1
# [51] = target: Neu5Ac(a2-6)Gal(b1-4)GlcNAc(b1-3)Gal(b1-3)GlcNAc
# Method in brief: as §1
# [52] = target: Neu5Ac(a2-6)Gal(b1-4)GlcNAc(b1-6)[Gal(b1-3)GlcNAc(b1-3)]Gal(b1-4)Glc
# Method in brief: as §1
# [53] = target: Neu5Ac(a2-6)Gal(b1-4)GlcNAc6S
# Method in brief: as §1
# [54] = target: Neu5Ac(a2-6)GalNAc
# Method in brief: as §1
# [55] = target: Neu5Ac9Ac(a2-3)Gal(b1-4)GlcNAc
# Method in brief: as §1
# [56] = target: Neu5Gc(b2-6)Gal(b1-4)GlcNAc
# Method in brief: as §1
binder,measurement,setting,value
B1,glycan array binding signal (z-score),[1],5.31
same,glycan array binding signal (z-score),[2],1.34
same,glycan array binding signal (z-score),[3],4.85
same,glycan array binding signal (z-score),[4],3.31
same,glycan array binding signal (z-score),[5],4.12
same,glycan array binding signal (z-score),[6],-0.039
same,glycan array binding signal (z-score),[7],1.38
same,glycan array binding signal (z-score),[8],-0.335
same,glycan array binding signal (z-score),[9],-0.157
same,glycan array binding signal (z-score),[10],3.67
same,glycan array binding signal (z-score),[11],3.51
same,glycan array binding signal (z-score),[12],1.07
same,glycan array binding signal (z-score),[13],-0.329
same,glycan array binding signal (z-score),[14],-0.242
same,glycan array binding signal (z-score),[15],-0.314
same,glycan array binding signal (z-score),[16],-0.348
same,glycan array binding signal (z-score),[17],-0.318
same,glycan array binding signal (z-score),[18],-0.346
same,glycan array binding signal (z-score),[19],-0.322
same,glycan array binding signal (z-score),[20],-0.329
same,glycan array binding signal (z-score),[21],-0.339
same,glycan array binding signal (z-score),[22],-0.338
same,glycan array binding signal (z-score),[23],-0.348
same,glycan array binding signal (z-score),[24],-0.342
same,glycan array binding signal (z-score),[25],-0.326
same,glycan array binding signal (z-score),[26],-0.303
same,glycan array binding signal (z-score),[27],3.48
same,glycan array binding signal (z-score),[28],-0.336
same,glycan array binding signal (z-score),[29],-0.349
same,glycan array binding signal (z-score),[30],-0.323
same,glycan array binding signal (z-score),[31],-0.329
same,glycan array binding signal (z-score),[32],-0.329
same,glycan array binding signal (z-score),[33],-0.319
same,glycan array binding signal (z-score),[34],-0.348
same,glycan array binding signal (z-score),[35],-0.333
same,glycan array binding signal (z-score),[36],-0.355
same,glycan array binding signal (z-score),[37],4.64
same,glycan array binding signal (z-score),[38],-0.332
same,glycan array binding signal (z-score),[39],-0.3
same,glycan array binding signal (z-score),[40],-0.331
same,glycan array binding signal (z-score),[41],-0.342
same,glycan array binding signal (z-score),[42],-0.341
same,glycan array binding signal (z-score),[43],4.46
same,glycan array binding signal (z-score),[44],2.41
same,glycan array binding signal (z-score),[45],4.04
same,glycan array binding signal (z-score),[46],6.01
same,glycan array binding signal (z-score),[47],3.49
same,glycan array binding signal (z-score),[48],-0.353
same,glycan array binding signal (z-score),[49],-0.352
same,glycan array binding signal (z-score),[50],-0.321
same,glycan array binding signal (z-score),[51],-0.35
same,glycan array binding signal (z-score),[52],-0.355
same,glycan array binding signal (z-score),[53],-0.334
same,glycan array binding signal (z-score),[54],-0.331
same,glycan array binding signal (z-score),[55],-0.348
same,glycan array binding signal (z-score),[56],-0.339
